Data on eight compounds can be found in PubChem BioAssay (EPA / NIEHS).

Broadly, the AC50 is the concentration at which the activity in the assay is half-maximal.

Several values for one entry are separate records, joined by “and”; a condition that tells them apart may be missing. Equal entries are not always repeated. Results filed as inconclusive are left out. Some structures have more than one record in an assay (separate samples or runs), and their calls can disagree. Activity calls are given as the source filed them. The calls were made as follows: active = hit-call score of the fitted dose curve at least 0.9, where 1 is the maximum; inconclusive = response in the unintended direction; inactive = score below 0.9.

The target of assay [1] is Metabotropic glutamate receptor 1 (Rattus norvegicus) (UniProt P23385). Put plainly: NVS_GPCR_rmMGluR1: NovaScreen (NVS) G Protein-Coupled Receptor Assay for rat Glutamate Metabotropic Receptor 1 (MGluR1) (AID 2283305). In short, it runs like this:
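Binding to native receptor from rat cerebellum extract, measured as displacement of a radioligand (scintillation counting, filter separation) after 1 hour. Compounds tested at 25 uM in duplicate, then titrated to a 50 uM maximum.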

The target in assay [2] is rat Neurokinin-3 Receptor (NK3), Tacr3 (gene 24808) (UniProt P16177). The assay is described as follows: NVS_GPCR_rNK3: NovaScreen (NVS) G Protein-Coupled Receptor Assay for rat Neurokinin-3 Receptor (NK3) (AID 2283310). In short, it runs like this: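 Filter-based radioligand displacement on rat cortex membrane preparations, read by scintillation 2 h post-dose. Chemicals first tested in duplicate at 25 uM; actives followed up in concentration series with a 50 uM maximum.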
Chain of rat Neurokinin-3 Receptor (NK3), Tacr3 (gene 24808) (P16177 whole entry, looked up): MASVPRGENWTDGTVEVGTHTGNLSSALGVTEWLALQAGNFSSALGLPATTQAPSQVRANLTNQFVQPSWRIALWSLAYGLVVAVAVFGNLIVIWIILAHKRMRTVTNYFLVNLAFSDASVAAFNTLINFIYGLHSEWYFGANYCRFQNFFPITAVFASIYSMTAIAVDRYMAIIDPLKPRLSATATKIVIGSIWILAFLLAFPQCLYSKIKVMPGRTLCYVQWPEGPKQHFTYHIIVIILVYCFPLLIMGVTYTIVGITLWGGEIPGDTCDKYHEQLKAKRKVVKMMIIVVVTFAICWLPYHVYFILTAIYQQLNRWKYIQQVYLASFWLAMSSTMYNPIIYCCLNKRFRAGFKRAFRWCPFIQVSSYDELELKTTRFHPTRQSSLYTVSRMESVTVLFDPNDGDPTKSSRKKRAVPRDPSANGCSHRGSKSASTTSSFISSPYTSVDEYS

Assay [3] deals with rat Vasopressin 1 Receptor (V1), Avpr1a (gene 25107) (UniProt P30560). Put plainly: NVS_GPCR_rV1: NovaScreen (NVS) G Protein-Coupled Receptor Assay for rat Vasopressin 1 Receptor (V1) (AID 2283316). The procedure, abridged:
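Concentration-response up to 50 uM for chemicals passing a threshold such as 30% inhibition in an initial duplicate 25 uM screen. Displacement of radioligand from rat liver membranes measured after 1.5 h by filtration and scintillation.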

Assay [4] concerns the target rat Opioid Receptor, Non-selective Binding, Oprm1 (gene 25601) (UniProt P33535). The assay is described as follows: NVS_GPCR_rOpiate_NonSelective: NovaScreen (NVS) G Protein-Coupled Receptor Assay for rat Opioid Receptor, Non-selective Binding (AID 2283318). The procedure, abridged:
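Filter-based radioligand displacement using rat forebrain membrane preparations, measured 1.5 h post-dosing. Single-concentration duplicate screen at 25 uM, follow-up in concentration series; activity taken as signal loss relative to DMSO.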

For assay [5], the target named is human Serotonin, 5-Hydroxytryptamine Receptor 3 (5HT3), HTR3A (gene 3359) (UniProt P46098). Put plainly: NVS_LGIC_h5HT3: NovaScreen (NVS) Ligand-Gated Ion Channel Assay for human Serotonin, 5-Hydroxytryptamine Receptor 3 (5HT3) (AID 2283325). The procedure, abridged:
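Initially tested at 25 uM in duplicate, then up to 50 uM in concentration-response for actives, compounds competed with a radioligand for HEK293-derived human 5-HT3 receptor. Bound counts were measured by filtration and scintillation at 1 h; loss of signal versus DMSO.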

In assay [6] the target is bovine Gamma-Aminobutyric Acid Type A Receptor BDZ, alpha 5 site (GABARa5), GABRA5 (gene 523515) (UniProt Q08E50). Put plainly: NVS_LGIC_bGABARa5: NovaScreen (NVS) Ligand-Gated Ion Channel Assay for bovine Gamma-Aminobutyric Acid Type A Receptor BDZ, alpha 5 site (GABARa5) (AID 2283323). In short, it runs like this: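 Tested first in duplicate at a single 25 uM, with hits re-run in concentration series to a 50 uM maximum. Bovine hippocampal membranes; specific radioligand displacement measured by filter scintillation counting 1 hr post-dose.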
Chain of bovine Gamma-Aminobutyric Acid Type A Receptor BDZ, alpha 5 site (GABARa5), GABRA5 (gene 523515) (Q08E50 whole entry, looked up): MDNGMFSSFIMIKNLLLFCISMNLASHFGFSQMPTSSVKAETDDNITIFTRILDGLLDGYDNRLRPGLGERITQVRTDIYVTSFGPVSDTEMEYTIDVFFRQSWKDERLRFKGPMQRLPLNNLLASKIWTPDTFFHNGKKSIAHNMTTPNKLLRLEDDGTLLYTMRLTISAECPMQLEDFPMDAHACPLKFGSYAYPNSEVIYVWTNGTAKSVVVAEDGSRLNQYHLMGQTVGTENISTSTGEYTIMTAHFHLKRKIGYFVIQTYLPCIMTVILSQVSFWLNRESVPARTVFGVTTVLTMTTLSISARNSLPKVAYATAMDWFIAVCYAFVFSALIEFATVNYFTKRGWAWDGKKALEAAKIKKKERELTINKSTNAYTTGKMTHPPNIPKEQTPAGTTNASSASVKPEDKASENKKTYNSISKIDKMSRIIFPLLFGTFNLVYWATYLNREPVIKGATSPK

Chain of rat Opioid Receptor, Non-selective Binding, Oprm1 (gene 25601) (P33535 whole entry, looked up): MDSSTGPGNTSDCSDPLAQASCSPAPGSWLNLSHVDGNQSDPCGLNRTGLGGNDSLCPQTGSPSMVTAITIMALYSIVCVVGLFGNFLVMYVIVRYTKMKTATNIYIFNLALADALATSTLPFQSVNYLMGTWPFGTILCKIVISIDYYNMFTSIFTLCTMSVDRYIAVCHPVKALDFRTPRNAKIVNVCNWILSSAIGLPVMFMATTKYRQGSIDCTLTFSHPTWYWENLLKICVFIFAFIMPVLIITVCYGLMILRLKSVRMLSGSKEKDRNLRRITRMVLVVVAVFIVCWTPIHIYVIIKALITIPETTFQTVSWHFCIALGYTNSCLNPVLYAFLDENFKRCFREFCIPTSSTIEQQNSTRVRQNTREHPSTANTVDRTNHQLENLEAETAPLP
Chain of rat Vasopressin 1 Receptor (V1), Avpr1a (gene 25107) (P30560 whole entry, looked up): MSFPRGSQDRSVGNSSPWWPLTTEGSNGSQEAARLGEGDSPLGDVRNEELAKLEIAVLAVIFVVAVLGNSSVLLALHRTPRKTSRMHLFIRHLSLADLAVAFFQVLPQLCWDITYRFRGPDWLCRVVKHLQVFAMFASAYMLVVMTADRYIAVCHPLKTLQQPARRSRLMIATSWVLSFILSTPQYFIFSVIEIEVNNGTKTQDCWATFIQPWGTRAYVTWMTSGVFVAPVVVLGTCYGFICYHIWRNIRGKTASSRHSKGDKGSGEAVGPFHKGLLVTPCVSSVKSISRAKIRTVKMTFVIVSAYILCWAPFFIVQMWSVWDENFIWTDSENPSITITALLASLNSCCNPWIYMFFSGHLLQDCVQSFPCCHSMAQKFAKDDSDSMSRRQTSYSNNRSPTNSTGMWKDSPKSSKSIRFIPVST
Chain of Metabotropic glutamate receptor 1 (Rattus norvegicus) (P23385 whole entry, looked up): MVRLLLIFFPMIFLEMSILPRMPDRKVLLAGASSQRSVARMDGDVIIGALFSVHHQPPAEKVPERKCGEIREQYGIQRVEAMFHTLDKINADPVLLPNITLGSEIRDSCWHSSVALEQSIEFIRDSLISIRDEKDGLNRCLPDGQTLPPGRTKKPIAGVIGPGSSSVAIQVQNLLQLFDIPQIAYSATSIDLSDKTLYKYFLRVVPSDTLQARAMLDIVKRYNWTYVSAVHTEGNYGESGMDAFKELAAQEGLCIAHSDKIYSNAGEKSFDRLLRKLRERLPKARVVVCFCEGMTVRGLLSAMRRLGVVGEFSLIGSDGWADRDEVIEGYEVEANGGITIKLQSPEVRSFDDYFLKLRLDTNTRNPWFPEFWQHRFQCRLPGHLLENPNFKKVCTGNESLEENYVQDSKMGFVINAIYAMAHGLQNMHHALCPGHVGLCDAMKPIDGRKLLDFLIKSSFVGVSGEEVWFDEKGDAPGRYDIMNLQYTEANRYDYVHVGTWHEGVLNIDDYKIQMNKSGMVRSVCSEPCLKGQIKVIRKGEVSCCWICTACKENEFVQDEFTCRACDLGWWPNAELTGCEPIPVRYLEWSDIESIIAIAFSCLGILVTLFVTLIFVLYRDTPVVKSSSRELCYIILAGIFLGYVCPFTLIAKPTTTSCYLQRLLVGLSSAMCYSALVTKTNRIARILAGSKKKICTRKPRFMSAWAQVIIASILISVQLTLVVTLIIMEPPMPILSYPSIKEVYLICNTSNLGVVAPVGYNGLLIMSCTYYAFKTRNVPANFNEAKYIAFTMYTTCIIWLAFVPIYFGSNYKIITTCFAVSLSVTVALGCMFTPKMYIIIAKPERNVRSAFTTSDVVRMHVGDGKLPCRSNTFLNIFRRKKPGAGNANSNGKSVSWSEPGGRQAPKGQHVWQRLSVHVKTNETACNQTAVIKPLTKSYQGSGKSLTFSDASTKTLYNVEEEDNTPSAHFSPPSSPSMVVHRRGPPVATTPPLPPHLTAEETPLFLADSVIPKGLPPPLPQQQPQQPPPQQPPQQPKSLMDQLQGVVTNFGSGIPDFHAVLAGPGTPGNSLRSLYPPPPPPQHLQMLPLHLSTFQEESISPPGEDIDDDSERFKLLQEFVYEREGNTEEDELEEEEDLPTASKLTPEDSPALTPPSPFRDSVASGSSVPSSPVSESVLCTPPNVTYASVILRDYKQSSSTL
Chain of human Serotonin, 5-Hydroxytryptamine Receptor 3 (5HT3), HTR3A (gene 3359) (P46098 whole entry, looked up): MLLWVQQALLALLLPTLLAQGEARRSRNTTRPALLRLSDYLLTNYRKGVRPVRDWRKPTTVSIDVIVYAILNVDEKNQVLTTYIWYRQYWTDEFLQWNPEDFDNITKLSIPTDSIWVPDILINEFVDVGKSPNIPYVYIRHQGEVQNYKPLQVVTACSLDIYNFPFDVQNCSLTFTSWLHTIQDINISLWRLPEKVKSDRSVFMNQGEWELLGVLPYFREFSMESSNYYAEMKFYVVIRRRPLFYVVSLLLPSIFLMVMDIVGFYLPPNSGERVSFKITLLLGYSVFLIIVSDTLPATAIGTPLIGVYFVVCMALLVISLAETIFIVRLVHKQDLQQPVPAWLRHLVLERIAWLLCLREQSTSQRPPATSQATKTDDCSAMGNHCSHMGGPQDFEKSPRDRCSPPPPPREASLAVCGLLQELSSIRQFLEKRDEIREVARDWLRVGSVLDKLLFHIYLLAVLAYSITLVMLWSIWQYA

As for `O=C(c1ccc(O)cc1O)c1ccc(O)cc1O`, the outcome in assay [1] was inactive.
On to `CCCCOCCOCCOCc1cc2c(cc1CCC)OCO2`, for which, in assay [1], the result was inactive.
As to `S=C(S)NCCNC(=S)S.[Mn+2].[S-]C([S-])=NCCN=C([S-])[S-].[Zn+2]`, the compound was called inactive in assay [2] and in assay [3].
As to `S=C([S-])NCCNC(=S)[S-].[Mn+2]`, in assay [2], the outcome was inactive.
Take `N#CSCSc1nc2ccccc2s1`: the AC50 in assay [3] was 2.34 µM (active).
In the case of `C=CCOC(Cn1ccnc1)c1ccc(Cl)cc1Cl` (stereo not given), the AC50 in assay [4] was 9.36 µM (active).
For `CC(C)(c1ccc(O)cc1)c1ccc(O)cc1`, in assay [4], the AC50 was 25.4 µM (active) and 17.6 µM (active). Moreover, in assay [5], the compound was called inactive.
For `Oc1ccc(C(c2ccc(O)cc2)C(Cl)(Cl)Cl)cc1`, the result in assay [6] was inactive.
